# Laboratory results published in article PMC9911399, “Two distinct binding modes provide the RNA-binding protein RbFox with extraordinary sequence specificity”.
# Residue numbers refer to the chain shown, from its start. In all, about 16,000 sequences were measured (“ka relative to ugcaugu”: median about 0.096, highest 2% from about 0.35 on). The entries come from a sample that favours the highest values as a whole.
# T1: RBFOX1 RRM RbFoxmut (Fox-RRM*) (Homo sapiens, UniProt Q9NWB1 109-208, R118D;E147R;N151S;E152T)
# T1 sequence: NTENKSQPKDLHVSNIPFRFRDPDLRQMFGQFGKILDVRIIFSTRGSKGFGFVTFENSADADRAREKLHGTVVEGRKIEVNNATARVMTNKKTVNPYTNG
# B1: CUACGGU (DNA:RNA)
# RNA: GGGAGACCGGAAUUCAGAUUGUCCCUACGGUUUAAAUCCCGUCGUAGCCACCA
# DNA 1: CAATCTGAATTCCGGTCTCCC
# DNA 2: TGGTGGCTACGACGGGATT
# B2: CUCUAUU (DNA:RNA)
# RNA: B1 RNA with A27C, C28U, G29A, G30U
# DNA 1: CAATCTGAATTCCGGTCTCCC
# DNA 2: TGGTGGCTACGACGGGATT
# B3: UGCCUAC (DNA:RNA)
# RNA: B1 RNA with C25U, U26G, A27C, G29U, G30A, U31C
# DNA 1: CAATCTGAATTCCGGTCTCCC
# DNA 2: TGGTGGCTACGACGGGATT
# B4: GGCUUCC (DNA:RNA)
# RNA: GGGAGACCGGAAUUCAGAUUGUCCGGCUUCCUUAAAUCCCGUCGUAGCCACCA
# DNA 1: CAATCTGAATTCCGGTCTCCC
# DNA 2: TGGTGGCTACGACGGGATT
# B5: AAAUCUA (DNA:RNA)
# RNA: B1 RNA with C25A, U26A, C28U, G29C, G30U, U31A
# DNA 1: CAATCTGAATTCCGGTCTCCC
# DNA 2: TGGTGGCTACGACGGGATT
# B6: ACCACCC (DNA:RNA)
# RNA: B4 RNA with G25A, G26C, U28A, U29C
# DNA 1: CAATCTGAATTCCGGTCTCCC
# DNA 2: TGGTGGCTACGACGGGATT
# B7: UCUGUUU (DNA:RNA)
# RNA: B1 RNA with C25U, U26C, A27U, C28G, G29U, G30U
# DNA 1: CAATCTGAATTCCGGTCTCCC
# DNA 2: TGGTGGCTACGACGGGATT
# B8: CGUCGUG (DNA:RNA)
# RNA: B1 RNA with U26G, A27U, G30U, U31G
# DNA 1: CAATCTGAATTCCGGTCTCCC
# DNA 2: TGGTGGCTACGACGGGATT
# B9: CUGCACC (DNA:RNA)
# RNA: B1 RNA with A27G, G29A, G30C, U31C
# DNA 1: CAATCTGAATTCCGGTCTCCC
# DNA 2: TGGTGGCTACGACGGGATT
# B10: CUGCACG (DNA:RNA)
# RNA: B1 RNA with A27G, G29A, G30C, U31G
# DNA 1: CAATCTGAATTCCGGTCTCCC
# DNA 2: TGGTGGCTACGACGGGATT
# B11: UGCACGG (DNA:RNA)
# RNA: B4 RNA with G25U, U28A, U29C, C30G, C31G
# DNA 1: CAATCTGAATTCCGGTCTCCC
# DNA 2: TGGTGGCTACGACGGGATT
# B12: UGCACCG (DNA:RNA)
# RNA: B4 RNA with G25U, U28A, U29C, C31G
# DNA 1: CAATCTGAATTCCGGTCTCCC
# DNA 2: TGGTGGCTACGACGGGATT
# B13: UGCACGU (DNA:RNA)
# RNA: B1 RNA with C25U, U26G, A27C, C28A, G29C
# DNA 1: CAATCTGAATTCCGGTCTCCC
# DNA 2: TGGTGGCTACGACGGGATT
# B14: UGCCACG (DNA:RNA)
# RNA: B4 RNA with G25U, U28C, U29A, C31G
# DNA 1: CAATCTGAATTCCGGTCTCCC
# DNA 2: TGGTGGCTACGACGGGATT
# B15: UGCACGA (DNA:RNA)
# RNA: B4 RNA with G25U, U28A, U29C, C30G, C31A
# DNA 1: CAATCTGAATTCCGGTCTCCC
# DNA 2: TGGTGGCTACGACGGGATT
# B16: UGCACCA (DNA:RNA)
# RNA: B4 RNA with G25U, U28A, U29C, C31A
# DNA 1: CAATCTGAATTCCGGTCTCCC
# DNA 2: TGGTGGCTACGACGGGATT
# B17: CCUGCAC (DNA:RNA)
# RNA: B1 RNA with U26C, A27U, C28G, G29C, G30A, U31C
# DNA 1: CAATCTGAATTCCGGTCTCCC
# DNA 2: TGGTGGCTACGACGGGATT
# B18: GUCUGGU (DNA:RNA)
# RNA: B1 RNA with C25G, A27C, C28U
# DNA 1: CAATCTGAATTCCGGTCTCCC
# DNA 2: TGGTGGCTACGACGGGATT
# B19: AAACGGC (DNA:RNA)
# RNA: B1 RNA with C25A, U26A, U31C
# DNA 1: CAATCTGAATTCCGGTCTCCC
# DNA 2: TGGTGGCTACGACGGGATT
# B20: UCAUAGC (DNA:RNA)
# RNA: B1 RNA with C25U, U26C, C28U, G29A, U31C
# DNA 1: CAATCTGAATTCCGGTCTCCC
# DNA 2: TGGTGGCTACGACGGGATT
# B21: ACGGCGA (DNA:RNA)
# RNA: B1 RNA with C25A, U26C, A27G, C28G, G29C, U31A
# DNA 1: CAATCTGAATTCCGGTCTCCC
# DNA 2: TGGTGGCTACGACGGGATT
# B22: CUUUAUC (DNA:RNA)
# RNA: B1 RNA with A27U, C28U, G29A, G30U, U31C
# DNA 1: CAATCTGAATTCCGGTCTCCC
# DNA 2: TGGTGGCTACGACGGGATT
# B23: AAGCCUG (DNA:RNA)
# RNA: B1 RNA with C25A, U26A, A27G, G29C, G30U, U31G
# DNA 1: CAATCTGAATTCCGGTCTCCC
# DNA 2: TGGTGGCTACGACGGGATT
# B24: CAGGCUA (DNA:RNA)
# RNA: B1 RNA with U26A, A27G, C28G, G29C, G30U, U31A
# DNA 1: CAATCTGAATTCCGGTCTCCC
# DNA 2: TGGTGGCTACGACGGGATT
# B25: ACACAAA (DNA:RNA)
# RNA: B1 RNA with C25A, U26C, G29A, G30A, U31A
# DNA 1: CAATCTGAATTCCGGTCTCCC
# DNA 2: TGGTGGCTACGACGGGATT
# B26: GGUUCUG (DNA:RNA)
# RNA: B4 RNA with C27U, U29C, C30U, C31G
# DNA 1: CAATCTGAATTCCGGTCTCCC
# DNA 2: TGGTGGCTACGACGGGATT
# B27: UGGCGUG (DNA:RNA)
# RNA: B1 RNA with C25U, U26G, A27G, G30U, U31G
# DNA 1: CAATCTGAATTCCGGTCTCCC
# DNA 2: TGGTGGCTACGACGGGATT
# B28: CAGCAUA (DNA:RNA)
# RNA: B1 RNA with U26A, A27G, G29A, G30U, U31A
# DNA 1: CAATCTGAATTCCGGTCTCCC
# DNA 2: TGGTGGCTACGACGGGATT
# B29: AGCAUGC (DNA:RNA)
# RNA: B4 RNA with G25A, U28A, C30G
# DNA 1: CAATCTGAATTCCGGTCTCCC
# DNA 2: TGGTGGCTACGACGGGATT
# B30: AUGCUUG (DNA:RNA)
# RNA: B1 RNA with C25A, A27G, G29U, G30U, U31G
# DNA 1: CAATCTGAATTCCGGTCTCCC
# DNA 2: TGGTGGCTACGACGGGATT
# B31: ACCAGCA (DNA:RNA)
# RNA: B4 RNA with G25A, G26C, U28A, U29G, C31A
# DNA 1: CAATCTGAATTCCGGTCTCCC
# DNA 2: TGGTGGCTACGACGGGATT
# B32: CAGCAUG (DNA:RNA)
# RNA: B1 RNA with U26A, A27G, G29A, G30U, U31G
# DNA 1: CAATCTGAATTCCGGTCTCCC
# DNA 2: TGGTGGCTACGACGGGATT
# B33: AUGCUGC (DNA:RNA)
# RNA: B1 RNA with C25A, A27G, G29U, U31C
# DNA 1: CAATCTGAATTCCGGTCTCCC
# DNA 2: TGGTGGCTACGACGGGATT
# B34: AGCAUAA (DNA:RNA)
# RNA: B4 RNA with G25A, U28A, C30A, C31A
# DNA 1: CAATCTGAATTCCGGTCTCCC
# DNA 2: TGGTGGCTACGACGGGATT
# B35: CAGCAUC (DNA:RNA)
# RNA: B1 RNA with U26A, A27G, G29A, G30U, U31C
# DNA 1: CAATCTGAATTCCGGTCTCCC
# DNA 2: TGGTGGCTACGACGGGATT
# B36: AGCCUGC (DNA:RNA)
# RNA: B4 RNA with G25A, U28C, C30G
# DNA 1: CAATCTGAATTCCGGTCTCCC
# DNA 2: TGGTGGCTACGACGGGATT
# B37: AGCAUGA (DNA:RNA)
# RNA: B4 RNA with G25A, U28A, C30G, C31A
# DNA 1: CAATCTGAATTCCGGTCTCCC
# DNA 2: TGGTGGCTACGACGGGATT
# B38: AGCCAGC (DNA:RNA)
# RNA: B4 RNA with G25A, U28C, U29A, C30G
# DNA 1: CAATCTGAATTCCGGTCTCCC
# DNA 2: TGGTGGCTACGACGGGATT
# B39: ACCAUGC (DNA:RNA)
# RNA: B4 RNA with G25A, G26C, U28A, C30G
# DNA 1: CAATCTGAATTCCGGTCTCCC
# DNA 2: TGGTGGCTACGACGGGATT
# Molecular target: T1, RBFOX1 RRM RbFoxmut (Fox-RRM*)
# Experiment: EMSA; HiTS-Eq, 1 nM pool, 10 min; buffer printed only for the single-RNA assays: 10 mM Tris pH 7.5, 150 mM NaCl, 3.4 mM EDTA, 0.001% NP-40, 30 C
# Details: tags: His6 N-terminal (pET28a); label: 5' 32P
# How it was run: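 Purified RbFox RRM (wild type or mutant) was equilibrated for 10 min in 50 µL with 1 nM of a 5′-radiolabelled pool of RNA with 7 randomized nucleotides, its flanks annealed to DNA oligonucleotides, across increasing protein concentrations. Free RNA was separated by 8% native PAGE, excised, reverse-transcribed, PCR-barcoded and sequenced on an Illumina HiSeq 2500. Relative association constants came from read-count changes of each variant against the control reaction, normalised to the cognate motif.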
row,Binder,binding signal
1,B1,0.0878 KA relative to UGCAUGU
2,B2,0.107 KA relative to UGCAUGU
3,B3,0.105 KA relative to UGCAUGU
4,B4,0.142 KA relative to UGCAUGU
5,B5,0.088 KA relative to UGCAUGU
6,B6,0.0531 KA relative to UGCAUGU
7,B7,0.0825 KA relative to UGCAUGU
8,B8,0.156 KA relative to UGCAUGU
9,B9,0.141 KA relative to UGCAUGU
10,B10,0.626 KA relative to UGCAUGU
11,B11,0.308 KA relative to UGCAUGU
12,B12,0.223 KA relative to UGCAUGU
13,B13,0.362 KA relative to UGCAUGU
14,B14,0.158 KA relative to UGCAUGU
15,B15,0.368 KA relative to UGCAUGU
16,B16,0.158 KA relative to UGCAUGU
17,B17,0.09 KA relative to UGCAUGU
18,B18,0.192 KA relative to UGCAUGU
19,B19,0.085 KA relative to UGCAUGU
20,B20,0.116 KA relative to UGCAUGU

row,Binder,binding signal
1,B21,0.1 KA relative to UGCAUGU
2,B22,0.0598 KA relative to UGCAUGU
3,B23,0.0848 KA relative to UGCAUGU
4,B24,0.0916 KA relative to UGCAUGU
5,B25,0.0812 KA relative to UGCAUGU
6,B26,0.208 KA relative to UGCAUGU
7,B27,0.321 KA relative to UGCAUGU
8,B28,0.137 KA relative to UGCAUGU
9,B29,0.495 KA relative to UGCAUGU
10,B30,0.361 KA relative to UGCAUGU
11,B31,0.121 KA relative to UGCAUGU
12,B32,0.965 KA relative to UGCAUGU
13,B33,0.126 KA relative to UGCAUGU
14,B34,0.0973 KA relative to UGCAUGU
15,B35,0.307 KA relative to UGCAUGU
16,B36,0.0804 KA relative to UGCAUGU
17,B37,0.524 KA relative to UGCAUGU
18,B38,0.0776 KA relative to UGCAUGU
19,B39,0.0949 KA relative to UGCAUGU
